Assay [1] has as its system RAW-Dual. The assay is described as follows: NF-kB SEAP reporter activity, fold change vs agonist alone; higher = enhanced NF-kB activity. Particulars: library stock concentration (final ~1000-fold dilution): 10 mM. In a few lines:
(§1)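 Cytotoxic wells were those whose IncuCyte confluency was below 70% of agonist controls in both mask sets. The cells were RAW-Dual macrophages at 50,000 cells/well in DMEM on 384-well plates, dosed with 50 nL of library stock by pin tool, stimulated with a PRR agonist 1 h later, and kept at 37 °C, 5% CO2 for 20 hours. IRF and NF-κB reporter activity, as fold change over agonist-alone wells, came from supernatant read by QuantiLuc luminescence and QuantiBlue absorbance, respectively.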

The test system of assay [2] is RAW-Dual. The assay can be described thus: NF-kB SEAP reporter activity, fold change vs agonist alone; cytotoxicity flag (confluency mask): not cytotoxic; higher = enhanced NF-kB activity. In a few lines: as §1
Assay [3] concerns RAW-Dual. The assay can be described thus: NF-kB SEAP reporter activity, fold change vs agonist alone; cytotoxicity flag (confluency mask): cytotoxic (confluency <70% of control); higher = enhanced NF-kB activity. In a few lines: as §1
[4] abbreviates: cytotoxicity flag (confluency mask): cytotoxic (confluency <70% of control), agonist: Imiquimod (TLR7) […].
Where [5] appears, read: cytotoxicity flag (confluency mask): cytotoxic (confluency <70% of control), agonist: MPLA (TLR4) […].
The mark [6] stands for this setting: cytotoxicity flag (confluency mask): not cytotoxic, agonist: Imiquimod (TLR7) […].
Where [7] appears, read: cytotoxicity flag (confluency mask): not cytotoxic, agonist: MPLA (TLR4) […].
[8] abbreviates: agonist: ODN 1826 (TLR9) 0.5 ug/mL.
[9] abbreviates: agonist: Pam2CSK4 (TLR2/6) 0.1 ug/mL.
[10] abbreviates: agonist: Pam3CSK4 (TLR2/1) 0.1 ug/mL.

SMILES strings stand for the structures. Whole data set: some 2,900 compounds, median “NF-kB SEAP reporter activity, fold change vs agonist alone” near 0.99, cut for the highest 2% near 2.6. This excerpt belongs to a sample that is enriched for the highest values.

Experimental findings from the supplement of paper PMC10037445 are described below.

In the case of `CCn1c2ccccc2c2cc(CNCc3ccccc3OC)ccc21.Cl`, the “NF-kB SEAP reporter activity” value turned out to be 1.22 in the assay with RAW-Dual [1] (setting [4]) and 1.37 in the assay with RAW-Dual [1] (setting [5]).
Regarding `CC(=O)N1CCN(c2ccc(NC(=O)Cc3cnc(-c4ccnc(F)c4)c(C)c3)nc2)CC1`, the “NF-kB SEAP reporter activity” value in the assay on RAW-Dual [1] (setting [6]) was 0.874; with RAW-Dual [1] (setting [7]) it was 1.
Take `CC(=O)N1CCN(c2ccc(NC(=O)Cc3cnc(-c4ccnc(F)c4)c(C)c3)nc2)CC1` (library stock concentration (final ~1000-fold dilution): 10 mM): the “NF-kB SEAP reporter activity” value in the assay on RAW-Dual [2] (agonist: LPS (TLR4) 0.1 ug/mL) turned out to be 0.956; in the assay on RAW-Dual [2] (setting [8]), 0.965; in the assay with RAW-Dual [2] (setting [9]), 0.991; with RAW-Dual [2] (setting [10]) it was 1.03.
With `CC(/C=C/C=C(\C)C(=O)OC1OC(COC2OC(CO)C(O)C(O)C2O)C(O)C(O)C1O)=C\C=C\C=C(C)\C=C\C=C(/C)C(=O)OC1OC(COC2OC(CO)C(O)C(O)C2O)C(O)C(O)C1O` (stereo not drawn), the “NF-kB SEAP reporter activity” value was 0.915 with RAW-Dual [1] (setting [6]) and 1.03 with RAW-Dual [1] (setting [7]).
`CC(/C=C/C=C(\C)C(=O)OC1OC(COC2OC(CO)C(O)C(O)C2O)C(O)C(O)C1O)=C\C=C\C=C(C)\C=C\C=C(/C)C(=O)OC1OC(COC2OC(CO)C(O)C(O)C2O)C(O)C(O)C1O` (stereo not drawn) (library stock concentration (final ~1000-fold dilution): 10 mM): the “NF-kB SEAP reporter activity” value in the assay on RAW-Dual [2] (agonist: LPS (TLR4) 0.1 ug/mL) was 1.08; with RAW-Dual [2] (setting [8]) it was 0.948; in the assay with RAW-Dual [2] (setting [9]), 1.16; in the assay with RAW-Dual [2] (setting [10]), 1.19.
As for `O=C(CCNC(=O)c1ccc(OC(F)(F)F)cc1)NC1CCCc2ccccc21` (stereo not drawn), the entries for the “NF-kB SEAP reporter activity” value with RAW-Dual [1] (setting [6]) and with RAW-Dual [1] (setting [7]) were 1.66 and 1.13, respectively.
As to `COc1cc2c(cc1OC)CC(=O)N(CCCN(C)CC1Cc3cc(OC)c(OC)cc31)CC2.Cl` (stereo not drawn) (library stock concentration (final ~1000-fold dilution): 10 mM), the “NF-kB SEAP reporter activity” value in the assay on RAW-Dual [2] (agonist: LPS (TLR4) 0.1 ug/mL) amounted to 1.3; with RAW-Dual [2] (setting [8]), 0.895; in the assay on RAW-Dual [2] (setting [9]), 0.867; in the assay on RAW-Dual [2] (setting [10]) it was 1.1.
Consider `Fc1ccc2[nH]ccc2c1-c1nc(N2CCOCC2)c2sc(CN3CCN(CC4CC4)CC3)cc2n1`, for which the “NF-kB SEAP reporter activity” value with RAW-Dual [1] (setting [6]) turned out to be 0.944; in the assay with RAW-Dual [1] (setting [7]) it was 1.25.
Turning to `Fc1ccc2[nH]ccc2c1-c1nc(N2CCOCC2)c2sc(CN3CCN(CC4CC4)CC3)cc2n1` (library stock concentration (final ~1000-fold dilution): 10 mM), the “NF-kB SEAP reporter activity” value in the assay on RAW-Dual [2] (agonist: LPS (TLR4) 0.1 ug/mL) was determined as 2.9; with RAW-Dual [2] (setting [8]), 0.272; in the assay with RAW-Dual [2] (setting [9]), 1.03; in the assay on RAW-Dual [2] (setting [10]), 0.935.
On the same counts, the results for `CS(=O)(=O)N1CCN(Cc2cc3nc(-c4cccc5[nH]ncc45)nc(N4CCOCC4)c3s2)CC1` (library stock concentration (final ~1000-fold dilution): 10 mM) are 1.87, 0.247, 1.02 and 0.72.
Regarding `O=C(CCNC(=O)c1ccc(OC(F)(F)F)cc1)NC1CCCc2ccccc21` (stereo not drawn) (library stock concentration (final ~1000-fold dilution): 10 mM), the “NF-kB SEAP reporter activity” value in the assay on RAW-Dual [2] (agonist: LPS (TLR4) 0.1 ug/mL) was 0.767; with RAW-Dual [2] (setting [8]), 1.33; in the assay on RAW-Dual [2] (setting [9]), 0.519; with RAW-Dual [2] (setting [10]) it was 0.68.
For `CS(=O)(=O)N1CCN(Cc2cc3nc(-c4cccc5[nH]ncc45)nc(N4CCOCC4)c3s2)CC1`, the “NF-kB SEAP reporter activity” value in the assay on RAW-Dual [1] (setting [6]) was 1.77; in the assay with RAW-Dual [1] (setting [7]), 1.75.
For `COc1cc2c(cc1OC)CC(=O)N(CCCN(C)CC1Cc3cc(OC)c(OC)cc31)CC2.Cl` (stereo not drawn), the “NF-kB SEAP reporter activity” value with RAW-Dual [1] (setting [6]) amounted to 0.885; with RAW-Dual [1] (setting [7]) it was 0.951.
The matching figures for `CCOC(=O)NC1CCC2C(C1)CC1C(=O)OC(C)C1C2/C=C/c1ccc(-c2cccc(F)c2)cn1` (stereo not drawn): 0.145 and 0.289.
With `CCOC(=O)NC1CCC2C(C1)CC1C(=O)OC(C)C1C2/C=C/c1ccc(-c2cccc(F)c2)cn1` (stereo not drawn) (library stock concentration (final ~1000-fold dilution): 10 mM), the “NF-kB SEAP reporter activity” value came to 0.824 with RAW-Dual [2] (agonist: LPS (TLR4) 0.1 ug/mL), 0.243 with RAW-Dual [2] (setting [8]), 0.212 with RAW-Dual [2] (setting [9]) and 0.158 in the assay with RAW-Dual [2] (setting [10]).
`NC(=O)N1CCC(CC(=O)N2CCC(C3c4ncc(Br)cc4CCc4cc(Cl)cc(Br)c43)CC2)CC1` (stereo not drawn): the entries for the “NF-kB SEAP reporter activity” value in the assay on RAW-Dual [1] (setting [4]) and with RAW-Dual [1] (setting [5]) were 0.614 and 0.603, respectively.
Turning to `NC(=O)N1CCC(CC(=O)N2CCC(C3c4ncc(Br)cc4CCc4cc(Cl)cc(Br)c43)CC2)CC1` (stereo not drawn) (library stock concentration (final ~1000-fold dilution): 10 mM), the “NF-kB SEAP reporter activity” value in the assay with RAW-Dual [3] (agonist: LPS (TLR4) 0.1 ug/mL) amounted to 0.422; with RAW-Dual [3] (setting [8]), 0.347; in the assay on RAW-Dual [3] (setting [9]), 0.171; in the assay with RAW-Dual [3] (setting [10]), 0.223.
Regarding `Nc1ccccc1NC(=O)c1cnccn1`, the “NF-kB SEAP reporter activity” value in the assay with RAW-Dual [1] (setting [6]) was 0.997; in the assay on RAW-Dual [1] (setting [7]) it was 1.12.
The matching figures for `O=C(Nc1ccc(O)cc1)c1ccccc1O`: 1.68 and 1.24.
Consider `CC(=O)Nc1ccc(C(=O)Nc2ccccc2N)cc1` (library stock concentration (final ~1000-fold dilution): 10 mM), for which the “NF-kB SEAP reporter activity” value in the assay with RAW-Dual [2] (agonist: LPS (TLR4) 0.1 ug/mL) worked out at 2.28; with RAW-Dual [2] (setting [8]), 2.86; with RAW-Dual [2] (setting [9]) it was 0.724; with RAW-Dual [2] (setting [10]) it was 0.832.
With `CC(=O)Nc1ccc(C(=O)Nc2ccccc2N)cc1`, the “NF-kB SEAP reporter activity” value in the assay on RAW-Dual [1] (setting [6]) was determined as 2.21; with RAW-Dual [1] (setting [7]), 1.74.
With `Nc1ccccc1NC(=O)c1cnccn1` (library stock concentration (final ~1000-fold dilution): 10 mM), the “NF-kB SEAP reporter activity” value was determined as 1.4 in the assay with RAW-Dual [2] (agonist: LPS (TLR4) 0.1 ug/mL), 1.16 in the assay on RAW-Dual [2] (setting [8]), 0.443 in the assay with RAW-Dual [2] (setting [9]) and 0.532 in the assay with RAW-Dual [2] (setting [10]).
Regarding `O=C(Nc1ccc(O)cc1)c1ccccc1O` (library stock concentration (final ~1000-fold dilution): 10 mM), the “NF-kB SEAP reporter activity” value was determined as 1.17 in the assay with RAW-Dual [2] (agonist: LPS (TLR4) 0.1 ug/mL), 1.93 with RAW-Dual [2] (setting [8]), 0.921 with RAW-Dual [2] (setting [9]) and 1.04 with RAW-Dual [2] (setting [10]).
Take `CO/N=C(\C(=O)NC1C(=O)N2C(C(=O)O)=C(CSc3nnnn3C)CSC12)c1csc(N)n1.CO/N=C(\C(=O)NC1C(=O)N2C(C(=O)O)=C(CSc3nnnn3C)CSC12)c1csc(N)n1.Cl` (stereo not drawn): in the assay with RAW-Dual [1] (setting [7]), the “NF-kB SEAP reporter activity” value was found to be 1.06.
Turning to `CO/N=C(\C(=O)NC1C(=O)N2C(C(=O)O)=C(CSc3nnnn3C)CSC12)c1csc(N)n1.CO/N=C(\C(=O)NC1C(=O)N2C(C(=O)O)=C(CSc3nnnn3C)CSC12)c1csc(N)n1.Cl` (stereo not drawn) (library stock concentration (final ~1000-fold dilution): 10 mM), the “NF-kB SEAP reporter activity” value in the assay with RAW-Dual [2] (agonist: LPS (TLR4) 0.1 ug/mL) stood at 0.999; in the assay with RAW-Dual [2] (setting [8]), 0.966; in the assay with RAW-Dual [2] (setting [9]), 1.14; in the assay with RAW-Dual [2] (setting [10]), 0.939.
